# Shown are actives, neighbours in structure and some others; about 7.2% of the full set was active somewhere.
# Luciferase inh = inhibitors of firefly (Photinus pyralis) luciferase. Potency, µM (doses to about 115 µM), usual class: inhibitors. hit rate 2.5% among 76,000. purified P. pyralis luciferase, luminescence, biochemical. P08659; further: nearly all actives have a fitted effect of over 65% in size
# Target sequence (P08659 whole entry, looked up): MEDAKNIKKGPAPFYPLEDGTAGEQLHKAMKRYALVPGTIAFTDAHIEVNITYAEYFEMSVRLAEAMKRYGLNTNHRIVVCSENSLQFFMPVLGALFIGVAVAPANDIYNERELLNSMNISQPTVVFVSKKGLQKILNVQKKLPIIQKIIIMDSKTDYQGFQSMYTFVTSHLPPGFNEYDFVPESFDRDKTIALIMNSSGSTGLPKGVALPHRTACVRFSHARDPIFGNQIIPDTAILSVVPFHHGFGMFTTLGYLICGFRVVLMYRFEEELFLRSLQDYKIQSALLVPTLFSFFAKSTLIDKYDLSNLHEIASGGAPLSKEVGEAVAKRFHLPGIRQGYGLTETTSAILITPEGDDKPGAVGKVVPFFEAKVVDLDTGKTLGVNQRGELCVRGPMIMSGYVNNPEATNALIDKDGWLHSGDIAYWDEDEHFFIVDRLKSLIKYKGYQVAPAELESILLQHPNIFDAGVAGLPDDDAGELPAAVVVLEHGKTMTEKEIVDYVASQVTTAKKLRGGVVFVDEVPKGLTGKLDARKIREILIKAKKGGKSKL
#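 Biochemical qHTS: compound (6-point titration) added to 10uM D-luciferin plus 10uM ATP in Tris acetate pH 7.5 buffer with Mg, Tween-20 and BSA, then purified enzyme at 10nM; light output imaged.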
# SNCA viab count = cell viability loss counter-screen. HEK-293-SNCA-luc viability, GF-AFC fluorescence, 24 h. Potency, µM (doses to about 57.1 µM), hits mostly cytotoxic. hit rate 0.12% among 150,000; further: nearly all actives have a fitted effect of over 30% in size
#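 Cytotoxicity counterscreen: after 24 h compound treatment of genome-edited SNCA-luciferase HEK-293 cells, live-cell protease substrate GF-AFC read by fluorescence after 30 min; activity scaled between DMSO (0%) and medium-only (-100%), curves Hill-fitted.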
# HEK293 tox = kills HEK 293 cells; HEK 293 viability, ATP luminescence (CellTiter-Glo), 48-72 h; Potency, µM (series often up to 115 µM), usual class: inhibitors; hit rate 6.6% among 94,000; further: nearly all actives have a fitted effect of over 60% in size
#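 Cytotoxicity was scored by loss of ATP-coupled luminescence (CellTiter-Glo) in HEK 293 cells. Compound treatment ran 48 or 72 hr at 37 degree Celsius, 5% CO2, 95% humidity.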
# SNCA expr inh = reduces expression of the alpha-synuclein gene | HEK-293 SNCA-luciferase knock-in, luminescence, 24 h | Potency, µM (doses to about 57.2 µM), usual class: inhibitors | hit rate 0.17% among 140,000 | AID 1671194; further: nearly all actives have a fitted effect of over 45% in size
# NPR1 antag = antagonists of human natriuretic peptide receptor Npr1. HEK293 hNpr1 GloSensor cGMP, ANP-stimulated luminescence. Potency, µM (titrated, usually from 46.3 µM), actives largely listed as inhibitors. hit rate 1.6% among 76,000. AID 1347048; calls by dose curve; further: nearly all actives have a fitted effect of over 60% in size
#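 Compound pre-incubated 30 min at room temperature on GloSensor-loaded HEK293 cells stably carrying hNpr1 and the pGS-40F cGMP biosensor. Stimulation uses hNppA at 0.1 nM final; luminescence is taken at baseline and 20 min post-agonist.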
# 3T3 cytotox = kills NIH 3T3 cells; NIH 3T3 viability, CellTiter-Glo ATP luminescence, 48-72 h; Potency, µM (highest dose often 96.7 µM), usual class: inhibitors; hit rate 4.3% among 94,000; further: nearly all actives have a fitted effect of over 55% in size
#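 First NIH 3T3 cells are plated at 400 cells/well; next compound is pinned in; then plates incubate 48 or 72 hr at 37 °C; finally CellTiter-Glo is added and luminescence read after 10 min.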
# Hits are given with their value; – = inactive; ? = inconclusive; · = no result shown; ! = a repeat was not active; [ ] = dose if it differs, or a comment. Unless noted, the call rests on the fitted dose curve; in most records, active means well fitted curve in the direction sought with a large enough effect; inconclusive means small, poorly fitted or top-dose-only effect, or another doubt; inactive means no such curve, though single readings can be large; an effect the other way counts as inactive or inconclusive.
SMILES,Luciferase inh,SNCA viab count,HEK293 tox,SNCA expr inh,NPR1 antag,3T3 cytotox
Cc1nn(-c2ccccc2)c2c1C(C)N(CC1CN(Cc3ccc(F)cc3)C1)C2=O (stereo unspecified),·,·,?,·,·,35.5µM
CCOC(=O)CSc1nc2ccc(NC(=O)c3ccccc3F)cc2s1,·,–,·,–,·,·
O=c1n(CC2CC2)nc2n1CCN(Cc1ccc3[nH]ccc3c1)CC2,–,–,?,–,–,?
O=C(CN1CCN(c2ncccn2)[C@@H]2CS(=O)(=O)C[C@@H]21)NCc1ccco1,–,–,?,–,–,–
COc1ccc(NC(=O)O[C@@H]2CO[C@H]3[C@@H]2OC[C@@H]3NS(=O)(=O)Cc2ccccc2)cc1,–,–,–,–,–,–
CC(=O)NC[C@@H]1C=C(C)[C@H](Cc2nc3ccccc3n2C)C[C@H]1C(C)C,–,?,35.5µM,–,?,79.4µM
COCc1cc(=O)n(CC(=O)Nc2cccc(Br)c2)c(N2CCOCC2)n1,–,–,?,–,–,?
Cn1ncc2c(C(=O)NCCN3CCOCC3)cc(-c3ccccc3C(F)(F)F)nc21,·,·,–,·,·,–
CCCOCCCNC(=O)c1c(C)noc1-c1ccc(C(C)(C)C)cc1,–,–,35µM,–,–,?
CCn1cc(-c2nc3cc(S(=O)(=O)NC(C)C)ccc3n2C(C)C)c(C)n1,–,–,–,–,–,?
Cn1c(CO[C@H]2CN(C(=O)C3CCOCC3)C[C@H]2F)nc2ccccc21,–,–,–,–,–,–
COCC(=O)NCCNC(=O)c1ccc(-c2cncnc2)cc1,·,·,–,·,·,–
CC(=O)Nc1ccc(C(=O)NC[C@@H]2C=C(C)[C@H](CC(=O)NCCN3CCOCC3)C[C@H]2C(C)C)cc1,44.7µM,–,–,–,–,–
COCCCNC(=O)c1cccc2c1CCN2C(=O)Nc1cccc(C)c1,0.316µM,–,?,3.55µM,2µM,?
O=C(C1CCCCN1Cc1ccc(-c2cccs2)cc1)N1CCCCC1 (stereo unspecified),·,–[12.5 µM],?,–,·,?
CN(Cc1cccnc1)c1nc2c(c(=O)[nH]1)CCN(Cc1cccc(Cl)c1F)CC2,–,–,25µM,–,–,?
CN1C[C@@H](NC(=O)C2CCCCC2)C[C@H]1c1nc(-c2ccc(F)cc2)no1,–,–,–,–,–,–
CC(CCc1ccccc1)NC(=O)CN1C(=O)C(c2ccccc2)=NC1(C)C (stereo unspecified),–,–[12.5 µM],?,–,–,?
CC1(C(=O)NCC2CCCO2)CCc2cnc(NCc3ccccc3)nc21 (stereo unspecified),–,–,–,–,–,50µM
COc1ccc(-c2n[nH]c3c2CC(=O)N(CCOc2ccccc2)C3)cc1F,–,–,100µM,–,–,?
Cc1noc([C@H]2CCN(S(=O)(=O)c3ccc4c(c3)CCC4)C[C@H]2NC(=O)C2CC2)n1,–,–,–,–,–,–
COc1ccc(NC(=O)N2CCc3c(C(=O)Nc4ccccc4)cccc32)cc1,?,–,?,?,4.47µM,?
CC(=O)N1CCC(N2C[C@H](O)C[C@H]2c2nc(-c3cccc(C)c3)no2)CC1,20µM,–,?,–,–,?
CCC1Oc2ccc(NC(=O)COc3ccccc3)cc2CN(Cc2ccccc2Cl)C1=O (stereo unspecified),–,–,?,–,–,?
Cn1cc(-c2cn(C)c(=O)n3cc(COc4ccc(Cl)cc4)nc23)cn1,?,–,70.8µM,–,–,?
SMILES,Luciferase inh,SNCA viab count,HEK293 tox,SNCA expr inh,NPR1 antag,3T3 cytotox
O=C(Cc1c(F)cccc1Cl)NC1CCc2nn(CC3CC3)c(=O)n2CC1 (stereo unspecified),–,–,–,–,–,–
COc1ccc(C(=O)N2CCC(Oc3nccnc3N(C)C)C2)c(OC)c1 (stereo unspecified),20µM,–,?,–,–,–
Cc1ccccc1C(=O)NC1CCN(Cc2cccc(-c3ccc(F)c(F)c3)c2)CC1,·,–,50µM,–,·,?
COc1ccc(Nc2ccc3ncn(-c4ccccc4)c(=O)c3n2)cn1,–,–,100µM,–,–,100µM
COC1C(=O)N(CC2CC2)C12CCN(C(=O)C1CC1)CC2 (stereo unspecified),–,–,–,–,–,–
Clc1ccccc1Nc1cnc2ccc(N3CCOCC3)nn12,–,–,?,–,?,?
CNC1CCc2nn(C)c(=O)n2CC1 (stereo unspecified),–,–,–,–,–,–
O=C(NC1CC1)c1nc(-c2ccc(Cl)cc2Cl)c2ccccn12,–,–,35.5µM,–,–,?
O=C1Nc2ccccc2CNC12CCN(CC1CCCC1)CC2,·,–,–,–,·,–
Cc1ccc(NC(=O)N2Cc3[nH]cnc3C[C@H]2c2nc(-c3ccc(C)cc3)no2)cc1,31.6µM,?,?,–,–,100µM
O=C1N2CCCC2CN1C1CCN(Cc2ccc(C(F)(F)F)cc2)CC1 (stereo unspecified),–,–,40µM,–,?,?
Cc1ccc(NC(=O)N2CCC(CCNC(=O)c3n[nH]c4ccccc34)CC2)cc1F,?,–,79.4µM,–,–,?
COc1ccc(-c2ccccc2NC(=O)C2CCCN(Cc3ccccc3O)C2)cc1 (stereo unspecified),–,–,25µM,–,–,?
COc1ccc(-c2cc(C(=O)NCc3ccc(Cl)cc3)c3cnn(C)c3n2)cc1,·,–,?,–,·,?
Cc1cc(C)cc(-c2ccc(CN3CCCC3C(=O)NCC3CC3)cc2)c1 (stereo unspecified),·,–,39.8µM,–,·,39.8µM
O=C(NC1CCCN(c2ccc3nnc(-c4ccccc4)n3n2)C1)c1ccc(Cl)nc1 (stereo unspecified),·,·,28.2µM,·,·,?
Cc1cccc(-c2cccc(CN3CCC(NC(=O)Nc4ccc(Cl)cc4)CC3)c2)c1,·,?,6.31µM,20µM,·,11.2µM
N#Cc1cccc(-c2c(C(=O)NCc3ccc(Cl)cc3)nc3sccn23)c1,·,–,?,–,·,35.5µM
Cc1oc2ccn(Cc3cccc(F)c3)c(=O)c2c1C(=O)NCC1CCCCC1,–,–,40µM,?,–,40µM
COc1ccccc1Nc1cnc2ccc(-c3ccccc3OC)nn12,–,–,?,?,–,?
COc1ccccc1CN(Cc1ccccc1OC)[C@H]1C[C@@H](Cc2cc(CN3CCOCC3)on2)C1(C)C,–,–,?,–,–,–
O=C(O)c1cccc(CN2CC(CNc3ccccc3)C3(C2)CN(c2ccccc2)C3)c1 (stereo unspecified),–,–,–,–,–,?
Cc1ccc(S(=O)(=O)N(C)C2CCOc3ccccc32)cc1 (stereo unspecified),–,–,100µM,–,–,?
